Compound activity: PubChem BioAssay, Buhrlage Lab, Dana-Farber Cancer Institute and Novartis Institutes for BioMedical Research (Cambridge, Mass)
Only some compounds are listed: those with a hit (about 12% of all), similar ones and a draw of the others.
USP10 inh = blocks human USP10 ubiquitin-rhodamine cleavage | inhibition, % at 20 µM | AID 1645856 | hit rate 1.1% among 47,000 | purified USP10, Ub-rhodamine fluorescence, 60 min
USP17 block = blocks human USP17 ubiquitin-rhodamine cleavage | AID 1645855 | purified USP17, Ub-rhodamine cleavage fluorescence, 3 h | hit rate 6.5% among 47,000 | inhibition, % at 50 µM | A8MUK1
Target sequence (A8MUK1 whole entry, looked up): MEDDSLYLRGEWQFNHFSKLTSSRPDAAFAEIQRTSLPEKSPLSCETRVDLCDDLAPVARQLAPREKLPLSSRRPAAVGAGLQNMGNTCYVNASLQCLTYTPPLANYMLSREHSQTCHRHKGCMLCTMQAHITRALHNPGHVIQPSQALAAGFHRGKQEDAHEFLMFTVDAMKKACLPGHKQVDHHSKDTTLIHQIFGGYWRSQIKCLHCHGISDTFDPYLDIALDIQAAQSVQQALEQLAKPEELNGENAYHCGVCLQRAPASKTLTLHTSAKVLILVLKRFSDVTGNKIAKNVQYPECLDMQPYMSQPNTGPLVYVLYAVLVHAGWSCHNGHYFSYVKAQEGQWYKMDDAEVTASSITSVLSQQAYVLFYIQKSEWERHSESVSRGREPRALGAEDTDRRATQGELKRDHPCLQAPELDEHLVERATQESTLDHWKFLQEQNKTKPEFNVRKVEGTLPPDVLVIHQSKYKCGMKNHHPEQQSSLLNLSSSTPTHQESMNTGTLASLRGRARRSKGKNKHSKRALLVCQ
USP7 block = inhibitors of human USP7 deubiquitinase; purified USP7, Ub-rhodamine cleavage fluorescence; AID 1645854; hit rate 0.3% among 47,000; inhibition, % at 20 µM
USP8 inh = inhibitors of human USP8 deubiquitinase | purified USP8, Ub-rhodamine cleavage fluorescence, 30 min | inhibition, % at 20 µM | hit rate 4.2% among 47,000
USP30 inh = human USP30 deubiquitinase inhibition. Q70CQ3. purified USP30, Ub-rhodamine cleavage fluorescence. inhibition, % at 25 µM. hit rate 5.3% among 47,000
UCHL1 inh = human UCHL1 deubiquitinase inhibition. purified UCHL1, Ub-rhodamine cleavage fluorescence. hit rate 0.2% among 47,000. inhibition, % at 20 µM
* hit, by the source's call. Cut-off read from the data, not from the text of the source: active = inhibition above about 30%; inactive = the rest.

Screening COc1ccccc1CNC(=O)CCCn1c(=O)c2ccccc2n(CC(=O)N2CCN(c3ccccc3)CC2)c1=O returned USP10 inh 7.3, USP17 block 57.3*, USP7 block 1.5, USP8 inh 1.2, USP30 inh -1.7 and UCHL1 inh 1.4.
`COc1ccccc1CN(C(=O)c1cnccn1)C(C(=O)Nc1ccc(F)cc1)c1ccccc1C` (centres undefined) gave USP10 inh 7.6, USP17 block 14.3, USP7 block -0.2, USP8 inh 14.7, USP30 inh -16.4 and UCHL1 inh 7.9.
Screening CC(NC(=O)C1CCC2(CC1)CNC(=O)c1cc(Cl)ccc1O2)c1ccco1 (centres undefined) returned USP10 inh -1.3, USP17 block 10.8, USP7 block 1.4, USP8 inh 26.0, USP30 inh 5.9 and UCHL1 inh 2.0.
Screening COc1ccc(CCNC(=O)CN(c2cc(C)cc(C)c2)S(=O)(=O)c2c(C)noc2C)cc1OC returned USP10 inh -0.7, USP17 block -0.1, USP7 block -7.9, USP8 inh -42.7, USP30 inh 47.4* and UCHL1 inh 0.1.
`Cc1cc(F)ccc1NC(=O)Cn1c(=O)c2cccnc2n(-c2ccccc2)c1=O` gave USP10 inh 0.8, USP17 block -31.5, USP7 block -0.1, USP8 inh 2.2, USP30 inh -190.9 and UCHL1 inh -0.9.
COc1ccc(C(=O)Nc2c(-c3cccc(C)c3)c(=O)c3ccccc3n2C)cc1OC was read as USP10 inh 2.9, USP17 block 6.3, USP7 block 6.2, USP8 inh 15.6, USP30 inh 15.4 and UCHL1 inh 0.0.
For COc1cc(O)c2c(c1O)C(=O)c1cc(C)ncc1C2=O the results were USP10 inh -0.1, USP17 block 43.2*, USP7 block -4.1, USP8 inh -7.6, USP30 inh -35.3 and UCHL1 inh 1.0.
Screening COCCCN1CCS(=O)(=O)c2c(Cl)c(F)nc(Oc3ccccc3)c21 returned USP10 inh 0.4, USP17 block 40.6*, USP7 block -141.9, USP8 inh 35.0*, USP30 inh -1.6 and UCHL1 inh 0.6.
`COCCCn1c(C(=O)NCCc2ccccc2)cc2c(=O)n3cccc(C)c3nc21` gave USP10 inh -2.9, USP17 block 71.3*, USP7 block 0.6, USP8 inh -15.0, USP30 inh 27.5 and UCHL1 inh -0.4.
Screening Cc1ccc2c(NCc3ccc4c(c3)OCO4)c(-c3nc(C)no3)cnc2n1 returned USP10 inh -7.4, USP17 block 35.6*, USP7 block 2.9, USP8 inh 60.7*, USP30 inh -78.1 and UCHL1 inh -1.8.
O=C(Nc1ccc(F)cc1)Nc1ccc(NC(=O)c2ccccc2O)cc1 was read as USP10 inh 24.8, USP17 block 33.8*, USP7 block 14.5, USP8 inh 52.0*, USP30 inh -12.9 and UCHL1 inh 3.9.
COc1ccc(-c2onc(C)c2C)cc1S(=O)(=O)NCc1ccc(F)cc1 was read as USP10 inh 58.2*, USP17 block -2.9, USP7 block 3.6, USP8 inh 11.1, USP30 inh 2.7 and UCHL1 inh 4.8.
Screening COc1ccccc1OC(C)C(=O)Nc1ccc2nsnc2c1 (centres undefined) returned USP10 inh 4.2, USP17 block 31.7*, USP7 block -4.5, USP8 inh 72.5*, USP30 inh 24.6 and UCHL1 inh 5.7.
Cc1occc1-c1nnc(SC(C)C(=O)Nc2ccccc2)o1 (centres undefined) was read as USP10 inh 0.7, USP17 block -2.6, USP7 block -14.2, USP8 inh 0.1, USP30 inh 0.3 and UCHL1 inh 0.3.
Nc1ncnc2c1c(-c1ccccc1)c(-c1ccccc1)n2CCc1ccc(F)cc1 was read as USP10 inh 2.0, USP17 block 44.3*, USP7 block 8.6, USP8 inh 11.8, USP30 inh 45.4* and UCHL1 inh 3.0.
For NC(=O)c1cc(CC2CCCN(C(=O)c3ccccc3)CC2)ncn1 (centres undefined) the results were USP10 inh -1.7, USP17 block -3.8, USP7 block -3.9, USP8 inh -12.0, USP30 inh -14.0 and UCHL1 inh -5.7.
COCCOC(=O)C1=C(C)Nc2nc3ccccc3n2C1c1cc(OC)c(OC)c(OC)c1 (centres undefined) was read as USP10 inh -1.1, USP17 block 33.8*, USP7 block 1.5, USP8 inh 4.3, USP30 inh 6.9 and UCHL1 inh 1.8.
`CCC1CN(CC(=O)N2CCC(C(N)=O)CC2)c2ccccc2S1` (centres undefined) gave USP10 inh -4.2, USP17 block -17.2, USP7 block -5.7, USP8 inh -21.6, USP30 inh -62.5 and UCHL1 inh -3.2.
COc1ccc(CNC(=O)c2cccc(-c3cnc(N4CCCC4)nc3)c2)cc1 was read as USP10 inh 8.4, USP17 block 45.2*, USP7 block 0.0, USP8 inh -0.2, USP30 inh 49.3* and UCHL1 inh -1.7.
CC(C)(C)c1ccc(CN2CCN(c3ccc4c(c3)CCC4)C2=O)cc1 was read as USP10 inh 10.5, USP17 block 16.1, USP7 block 14.6, USP8 inh 27.7, USP30 inh 26.9 and UCHL1 inh 6.9.
Screening Cc1cccc2c(=O)[nH]c(CN3CCN(C(c4ccccc4)c4ccccc4)CC3)nc12 returned USP10 inh 3.0, USP17 block 2.0, USP7 block 5.6, USP8 inh -7.3, USP30 inh -14.7 and UCHL1 inh 6.4.
Screening CCn1cc2c(n1)c(=O)n(Cc1ccccc1)c(=O)n2CC(=O)NCc1ccc(C)cc1 returned USP10 inh 28.5, USP17 block 55.9*, USP7 block 13.5, USP8 inh 60.5*, USP30 inh 90.4* and UCHL1 inh 2.2.
For O=C(NCC1CCCO1)c1cc(-c2ccncc2)n[nH]1 (centres undefined) the results were USP10 inh 2.3, USP17 block 3.8, USP7 block 1.9, USP8 inh 3.3, USP30 inh 8.1 and UCHL1 inh -1.1.
`CC(C)=CCc1ccc2[nH]cc(C3=C(O)C(=O)C(c4c[nH]c5ccccc45)=C(O)C3=O)c2c1` gave USP10 inh -5.8, USP17 block 43.5*, USP7 block -63.4, USP8 inh -138.9, USP30 inh -116.2 and UCHL1 inh -22.7.
Screening Cc1ccc(C(CC(=O)Nc2cccc(C)n2)N2Cc3ccccc3C2=O)cc1 (centres undefined) returned USP10 inh 1.2, USP17 block 41.4*, USP7 block 1.3, USP8 inh 17.1, USP30 inh 0.4 and UCHL1 inh 2.3.
CCOC(=O)C1CCN(C(=O)c2noc3ncnc(N4CCCC4)c23)CC1 was read as USP10 inh -0.1, USP17 block 2.2, USP7 block 0.1, USP8 inh -1.9, USP30 inh 10.7 and UCHL1 inh 3.8.
For O=C(Cn1cnc2c(cnn2-c2ccc(Cl)cc2)c1=O)NCc1ccccc1Cl the results were USP10 inh 8.0, USP17 block 55.0*, USP7 block 4.8, USP8 inh 15.5, USP30 inh 28.8 and UCHL1 inh -3.9.
